# Compound activity deposited in PubChem by National Center for Advancing Translational Sciences (NCATS).
# Cycloheximide cs = affects cycloheximide protein synthesis inhibition readout, counter-screen; max response, %; 300,000 compounds, 12% hits; cell reporter, cycloheximide protein synthesis inhibition counterscreen; in the data active means max response mostly above about 13%, no sharp cut-off; inactive means mostly below about 14%; further: read at 38.3 µM for the half of the compounds with a filed dose
# HCMV antiviral = blocks human cytomegalovirus replication. 410,000 compounds, 4.5% hits. activity change, negative = inhibition, % at 57.5 µM. AID 1259415. HFF cells, HCMV-luciferase reporter, 72 h; hits give low values; in the data active means activity change below about -60%; inconclusive means no clear call, values can overlap the other calls; inactive means above about -39%
#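 Compounds were evaluated in HFFs infected with an HCMV luciferase reporter virus (MOI 1 PFU/cell). Luciferase in lysates collected 72 h post infection served as the replication measure.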
# Pf growth 48h = P. falciparum growth inhibition at 48 hours (one generation) | P. falciparum luciferase growth in erythrocytes, 48 h | Potency, µM (highest dose often 28.7 µM), usual class: inhibitors | AID 504832 | 310,000 compounds, 5.9% hits
#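 Luciferase-expressing P. falciparum in infected erythrocytes (2% hematocrit, 0.1% parasitemia final) in RPMI 1640/0.5% Albumax were exposed to compound for 48 hours at 37 C, 5% CO2; growth read as luminescence.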
# Pf growth 96h = inhibits malaria parasite growth, 96 h | P. falciparum luciferase reporter growth, 96 h | 320,000 compounds, 6.9% hits | Potency, µM (titrated, usually from 28.7 µM), usual class: inhibitors
#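 Two-generation exposure (96 h) targets delayed-death phenotype. Reporter parasites carrying integrated firefly luciferase, in red cells at 2% hematocrit and 0.05% parasitemia final, kept at 37 C, 5% CO2; luminescence loss indicates inhibition.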
# Shiga toxin inh = blocks Shiga toxin action in Vero cells | Vero cells, Shiga toxin protein synthesis inhibition reporter | inhibition, % at 38.7 µM | 290,000 compounds, 9.2% hits | AID 2315; in the data active means inhibition mostly above about 28%, no sharp cut-off; inactive means mostly below about 43%
# HCV inhibitor = inhibitors of hepatitis C virus infection. Huh7.5.1 HCVcc-Cre infection, luciferase reporter, 44 h. Potency, µM (doses to about 41.8 µM), most hits filed as inhibitors. 340,000 compounds, 3.4% hits
#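 A cell-based infection assay in which seeded cells (1,000 per well) receive test compound after 4 h, are inoculated with HCVcc-Cre at approximately 0.5 moi, and are incubated 44 h before luminescence detection.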
# A number is an active result; - = inactive; ? = inconclusive; . = no result given; ! = repeats disagree; [ ] = dose if it differs, or a comment. Only some compounds are listed: those with a hit (about 21% of all), similar ones and a draw of the others. Unless noted, the call rests on the fitted dose curve; in most records, active means well fitted inhibition curve with a large enough effect; inconclusive means small, poorly fitted or top-dose-only effect, or another doubt; inactive means no such curve, though single readings can be large or run the other way.
SMILES,Cycloheximide cs,HCMV antiviral,Pf growth 48h,Pf growth 96h,Shiga toxin inh,HCV inhibitor
O=C(O)CSc1nnc(-c2ccco2)o1,-,-,-,?,-,-
COc1cccc(/C=C2\SC(=S)N(CCC(=O)NCCc3ccc(O)cc3)C2=O)c1,-,-100,?,?,-,?
COc1ccc(S(=O)(=O)N2CCN(CC(=O)Nc3cccc(OC)c3)CC2)cc1,-,-,-,13µM,-,-
CC1S/C(=N/N=C/c2ccco2)N(Cc2ccc(F)cc2)C1=O (stereo not given),30,-,-,-,57,-
CCNC(=S)N/N=C1\CCCCc2ccccc21,-,-,12µM,?,-,-
COc1ccc(Cn2c(C(=O)O)c(CNC3CCC(C)CC3)c3ccc(C)cc32)cc1 (stereo not given),.,-,.,.,.,.
O=C1N/C(=N/O)S/C1=C/c1cccnc1,-,-,-,?,-,-
Cc1cccc(-c2nc(CN3CCN(C(=O)C4CCCO4)CC3)cs2)c1 (stereo not given),7.6,-,-,-,-,?
COc1cccc(NC(=S)N2c3ccccc3CC2C)c1 (stereo not given),19,-,-,?,-,-
CSc1ccc(NC(=O)c2cccnc2)cc1C#N,-,-,-,-[5.75 µM],50.7,-
COc1ccc([C@H]2/C=C\CN(Cc3ccc(N(C)C)cc3)[C@@H](C)C(=O)N2Cc2ccc(F)cc2)cc1,.,-,.,.,.,-
O=C(CC1CC2CCC1C2)N1CCN(S(=O)(=O)c2ccccc2F)CC1 (stereo not given),.,-,?,?,.,-
O=C1c2ccccc2C(=O)c2[nH]c(=O)[nH]c21,-,-99,.,1.7µM,-,6.3µM
CCCC1S/C(=N/N=C/c2ccc(C)cc2)N(Cc2ccc(OC)cc2)C1=O (stereo not given),-,-,4.1µM,10µM,-,-
Cc1cnc(=O)[nH]c1SCC(=O)Nc1cc(C(F)(F)F)ccc1Cl,.,-,.,.,.,.
O=C(c1ccc2c3c(cccc13)CC2)C1CCCN(C(=O)c2cc[n+]([O-])cc2)C1 (stereo not given),-,-,-,2.9µM,-,-
CN(CCNC(=O)C1CCC(=O)N(Cc2cccc(F)c2)C1)CCc1ccccc1 (stereo not given),-,.,-,?,-,.
O=C(CCc1nc(-c2ccccc2)no1)N1CCCC1,-,-,-,?,-,-
COc1ccc(NC(=O)c2cc(-c3ccccc3O)n[nH]2)cc1Cl,-,-,2.6µM,2.1µM,51,-
COc1ccc(N2CC(O)=C(c3n(C)c4ccccc4[n+]3C)C2=N)cc1,-,-81,.,-,-,-
O=C(Nc1ccc(Cl)cn1)c1cc2ccccc2o1,65.6,-,-,.,104.5,?
CCn1c(C)nc2cc(C(=O)NNC(=O)Nc3ccc(Cl)c(Cl)c3)ccc21,-,-,-,-,-,.
COc1ccc(C(=O)NC(=S)N2CCCC2)cc1,-,-,-,13µM,-,-
CCOC(=O)c1ccc(NC(=O)c2nc[nH]c2C(=O)NC[C@@H](C)O)cc1,.,-,.,.,.,.
CCc1ccc(NC(=S)N(Cc2cccc(Br)c2)CC2CCC(C(=O)O)CC2)cc1 (stereo not given),-,-,-,-,-,-
SMILES,Cycloheximide cs,HCMV antiviral,Pf growth 48h,Pf growth 96h,Shiga toxin inh,HCV inhibitor
CN(C)c1ccc(Nc2ncnc3sc4c(c23)CCCC4)cc1,.,-89.5,.,.,.,.
CC(=O)N(c1ccccc1C)c1ccccc1C,.,-,.,.,.,-
CCOc1ccc(N(Cc2cc3ccc(C)cc3[nH]c2=O)C(=O)COC)cc1,24,-,-,?,-,-
COc1ccc(-c2csc(NC(=O)COc3ccc(N(C)S(=O)(=O)c4ccc(C)cc4)cc3)n2)cc1,-,?,?,?,-,?
Cn1cc(/C=C2\SC(=S)N(NC(=O)c3ccccc3)C2=O)c2ccccc21,-,-,-,-,-,-
Cc1ccc(NC(=O)c2ccc(F)cc2F)cc1,.,-,.,.,.,-
O=C(Nc1cnc2ccccc2c1)c1cccnc1,22.8,-,.,-,-,-
COc1cc2ccccc2cc1C(=O)Nc1ccc(Cl)cn1,15.6,-,-,-,.,-
O=C(CN1C(=O)COc2ccc(S(=O)(=O)NC3CCCC3)cc21)Nc1ccc(Cl)cc1F,.,-,.,.,.,.
C=CCN1C=CC(=C/C=C(/C#N)C(=O)OCC)C=C1,34,-,-,-,-,?
Cc1ccc(N2C(=O)[C@@H]3[C@H](C2=O)[C@H]2C=C(C(=O)c4ccccc4)C=CN2[C@@H]3C(=O)c2ccc(Cl)cc2)cc1,-,-,?,?,-,-
Cc1ccc(NC(=O)Nc2ncccc2C)cc1,63,-,-,-,106,-
O=C(NCc1ccccc1)C1=C[C@@H](C2CC2)C[C@@H](OCc2ccc(CO)cc2)O1,-,-,?,?,-,-
CCOc1ccc(CCNC(=O)c2cc(C)on2)cc1OCC,-,-,10µM,?,-,-
O=C1C2CSCN2C(=O)CN1CCCN1CCN(C(c2ccccc2)c2ccccc2)CC1 (stereo not given),-,-,?,?,-,-
COc1ccc(CNC(=O)Nc2ccc(OC)cc2)cc1,-,-,-,.,-,-
Cn1c(=O)n(C)c2cc(NC(=O)c3ccc(F)cc3)c(Br)cc21,-,?,?,2.9µM,-,-
CCOc1cc2[nH]c(=S)n(CCCN3CCOCC3)c(=O)c2cc1OCC,-,-,?,?,-,?
